In PubChem BioAssay one finds z-score and composite z-score data, which are given here for five compounds.

The nature of experiment [1]: optical density shifts of acrAB sulA E. coli – strain DRC41, OD650, 48 h, E. coli filamentation inducer project, primary screen (AID 1152).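 Further: E. coli MC1000 strain DRC41 lacking acrAB efflux pump and sulA.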 As to conditions: higher = more signal, called active from +8 up or from −8 down.
Experiment [2] in a line: probe aLefty1 binding on compound microarray – biochemical, small-molecule microarray, 635/667 nm fluorescence, primary screen (AID 1153).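 Further: score merges spot fluorescence with signal-to-noise ratio from the scanned slide images.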 As to conditions: higher = more signal.
Experiment [3] is described as follows: plasmodial surface anion channel blockers, osmotic lysis – cell-based, P. falciparum Indochina, OD700, 1 h, primary screen (AID 1154). The conditions noted are these: P. falciparum Indochina infected RBC osmotic lysis, higher = more signal, called active from +8 up or from −8 down.
A short description of experiment [4]: plasmodial surface anion channel blockers, osmotic lysis – cell-based, P. falciparum Indochina, OD700, 2 h, primary screen (AID 1155).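 Further: lysis reports solute entry through the parasite surface anion channel PSAC.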 As to conditions: P. falciparum Indochina infected erythrocytes, higher = more signal, called active from +8 up or from −8 down.
Experiment [5] is described as follows: changes in parasitized red cell lysis, either direction – P. falciparum Indochina, OD700, 3 h, PSAC antagonist project, primary screen (AID 1156). The conditions noted are these: P. falciparum-infected erythrocytes, osmotic lysis, higher = more signal, called active from +8 up or from −8 down.
Experiment [6] can be described thus: plasmodial surface anion channel blockers, osmotic lysis – cell-based, P. falciparum Indochina, OD700, 18 h, primary screen (AID 1157). As to conditions: P. falciparum Indochina infected erythrocytes, osmotic lysis OD700, 18 h; higher = more signal, called active from +8 up or from −8 down.
Experiment [7] is described as follows: S6 kinase pathway phospho-S6 level changes – cell-based, A549, cytoblot, luminescence, serum-stimulated, primary screen (AID 1158).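 Further: serum-stimulated A549 lung adenocarcinoma cells; signal is phosphorylated S6 detected by cytoblot immunostaining with HRP secondary.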 The conditions noted are these: 5 h, higher = more signal.
Experiment [8] concerns the target NADPH oxidase 2 (Homo sapiens) (UniProt P04839). The experiment can be described thus: compounds shifting NOX2 Amplex Red fluorescence – cell-based, HEK293-NOX2, PMA-stimulated, NOX inhibitor project, primary screen (AID 1159). Further: test concentration not given here. The conditions noted are these: 45 min, higher = more signal, called active from +8 up or from −8 down.
In experiment [9] the target is NADPH oxidase 4 (Homo sapiens) (UniProt Q9NPH5). The experiment can be described thus: compounds shifting NOX4 Amplex Red fluorescence – cell-based, HEK293-NOX4, tetracycline-induced, NOX inhibitor project, primary screen (AID 1160). As to conditions: HEK293-NOX4, Amplex Red H2O2 fluorescence, 45 min; higher = more signal, called active from +8 up or from −8 down.
Experiment [10] deals with NADPH oxidase 5 (Homo sapiens) (UniProt Q96PH1). Put plainly: compounds shifting NOX5 Amplex Red fluorescence – cell-based, HEK293-NOX5, NOX inhibitor project, primary screen (AID 1161). The conditions noted are these: HEK293-NOX5, ionomycin, 45 min, higher = more signal.
Experiment [11] in a line: compound effects on lung adenocarcinoma cell viability – A549, calcein-AM fluorescence, 48 h, basal, profiling panel (AID 1162). Further: test concentration not given here. The conditions noted are these: higher = more signal.
A short description of experiment [12]: compound effects on differentiated 3T3-L1 adipocyte viability – cell-based, 3T3-L1 adipocytes, calcein-AM fluorescence, 48 h, basal, profiling panel (AID 1163). Further: test concentration not given here. The conditions noted are these: 3T3-L1 adipocytes viability, higher = more signal.
Experiment [13] can be described thus: compound effects on hepatocellular carcinoma cell viability – HepG2, calcein-AM fluorescence, 48 h, basal, profiling panel (AID 1164). Further: test concentration not given here. The conditions noted are these: higher = more signal.
The nature of experiment [14]: compound effects on multiple myeloma cell viability – MM1S, calcein-AM fluorescence, 48 h, basal, profiling panel (AID 1165). Further: test concentration not given here. As to conditions: higher = more signal.
Experiment [15] is described as follows: calcein-AM signal in unstimulated myeloma cells – cell-based, calcein-AM fluorescence, 48 h, PK04 Diversity Set, profiling panel (AID 1166).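 Further: cells grown under basal conditions without added stimulus; test concentration not given here.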 As to conditions: RPMI8226 myeloma viability, higher = more signal.
Experiment [16] can be described thus: JC-1 mitochondrial signal, unstimulated HepG2 cells – cell-based, JC-1 fluorescence, 24 h, 100 nL compound, profiling panel (AID 1167). Further: test concentration not given here. As to conditions: HepG2 mitochondrial potential, higher = more signal.
The nature of experiment [17]: JC-1 mitochondrial signal, unstimulated adipocytes – cell-based, JC-1 fluorescence, 3T3-L1 adipocytes, 24 h, 100 nL compound, profiling panel (AID 1168). Further: test concentration not given here. The conditions noted are these: JC-1 mitochondrial fluorescence, higher = more signal, called active from +8 up or from −8 down.
Experiment [18] can be described thus: JC-1 mitochondrial signal, unstimulated myeloma cells – cell-based, JC-1 fluorescence, RPMI8226, 24 h, 100 nL compound, profiling panel (AID 1169). Further: test concentration not given here. As to conditions: JC-1 mitochondrial potential fluorescence, higher = more signal.
Experiment [19] can be described thus: JC-1 mitochondrial signal, unstimulated MM1S myeloma – cell-based, JC-1 fluorescence, 24 h, 100 nL compound, profiling panel (AID 1170). Further: test concentration not given here. As to conditions: MM1S mitochondrial potential, higher = more signal.
Experiment [20] in a line: resazurin metabolic signal in A549 cells – cell-based, resazurin fluorescence, 24 h, PK04 Diversity Set, profiling panel (AID 1171). Further: test concentration not given here. As to conditions: A549 viability, higher = more signal, called active from +8 up or from −8 down. (Resazurin is reduced to fluorescent resorufin, in cell work by metabolically active cells.)

Calls of active or inactive are those of the source.

Chain of NADPH oxidase 4 (Homo sapiens) (Q9NPH5 whole entry, looked up): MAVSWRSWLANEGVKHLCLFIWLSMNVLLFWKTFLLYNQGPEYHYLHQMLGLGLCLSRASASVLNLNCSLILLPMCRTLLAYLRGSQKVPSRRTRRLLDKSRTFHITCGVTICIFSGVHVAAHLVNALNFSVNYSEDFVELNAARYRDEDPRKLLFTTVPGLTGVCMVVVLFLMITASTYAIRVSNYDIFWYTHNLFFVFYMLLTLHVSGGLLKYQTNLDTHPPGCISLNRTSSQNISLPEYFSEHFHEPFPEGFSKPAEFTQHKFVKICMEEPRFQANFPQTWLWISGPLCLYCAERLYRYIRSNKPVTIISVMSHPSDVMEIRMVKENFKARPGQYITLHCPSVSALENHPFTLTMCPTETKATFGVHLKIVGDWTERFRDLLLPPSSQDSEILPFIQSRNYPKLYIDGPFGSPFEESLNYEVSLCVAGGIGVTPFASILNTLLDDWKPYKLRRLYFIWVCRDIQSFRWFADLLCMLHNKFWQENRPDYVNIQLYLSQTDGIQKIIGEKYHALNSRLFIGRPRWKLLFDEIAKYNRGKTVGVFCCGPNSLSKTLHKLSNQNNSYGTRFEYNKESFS
Chain of NADPH oxidase 5 (Homo sapiens) (Q96PH1 whole entry, looked up): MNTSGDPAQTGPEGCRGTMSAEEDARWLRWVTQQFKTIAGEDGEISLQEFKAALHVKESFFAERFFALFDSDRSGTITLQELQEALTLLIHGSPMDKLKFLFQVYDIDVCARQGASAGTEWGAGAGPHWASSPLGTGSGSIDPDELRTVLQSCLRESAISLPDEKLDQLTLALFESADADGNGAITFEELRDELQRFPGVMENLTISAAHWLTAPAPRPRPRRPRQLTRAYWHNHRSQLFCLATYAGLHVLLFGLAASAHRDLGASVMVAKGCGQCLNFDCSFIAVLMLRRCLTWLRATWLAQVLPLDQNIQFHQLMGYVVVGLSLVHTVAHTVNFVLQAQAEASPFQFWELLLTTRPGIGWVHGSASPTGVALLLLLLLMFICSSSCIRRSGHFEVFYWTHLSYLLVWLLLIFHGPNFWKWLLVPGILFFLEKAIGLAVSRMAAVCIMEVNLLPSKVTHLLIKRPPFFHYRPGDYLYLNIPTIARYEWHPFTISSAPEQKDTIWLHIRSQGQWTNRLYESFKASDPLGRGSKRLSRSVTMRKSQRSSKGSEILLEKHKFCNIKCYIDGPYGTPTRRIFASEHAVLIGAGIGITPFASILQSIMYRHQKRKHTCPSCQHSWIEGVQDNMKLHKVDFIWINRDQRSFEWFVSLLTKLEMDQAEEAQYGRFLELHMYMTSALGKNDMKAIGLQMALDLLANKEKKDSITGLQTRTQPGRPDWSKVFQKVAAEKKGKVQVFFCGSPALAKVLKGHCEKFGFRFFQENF
Chain of NADPH oxidase 2 (Homo sapiens) (P04839 whole entry, looked up): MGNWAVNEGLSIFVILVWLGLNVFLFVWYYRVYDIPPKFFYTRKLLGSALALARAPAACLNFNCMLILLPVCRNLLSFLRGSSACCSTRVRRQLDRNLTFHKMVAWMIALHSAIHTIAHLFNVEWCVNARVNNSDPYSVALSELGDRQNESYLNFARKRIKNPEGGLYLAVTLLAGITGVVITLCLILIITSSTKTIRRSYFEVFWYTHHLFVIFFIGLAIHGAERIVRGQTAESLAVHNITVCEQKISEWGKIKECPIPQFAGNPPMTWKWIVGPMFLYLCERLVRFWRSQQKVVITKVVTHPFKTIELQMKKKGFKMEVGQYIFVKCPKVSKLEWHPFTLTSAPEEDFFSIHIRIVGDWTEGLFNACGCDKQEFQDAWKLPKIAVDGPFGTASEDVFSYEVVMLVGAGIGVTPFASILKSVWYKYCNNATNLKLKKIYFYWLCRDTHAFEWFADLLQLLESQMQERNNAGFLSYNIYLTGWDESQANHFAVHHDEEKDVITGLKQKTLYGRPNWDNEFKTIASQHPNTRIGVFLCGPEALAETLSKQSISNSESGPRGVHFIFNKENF

With `CCOC(=O)[C@H](CC(C)C)NC(=O)CCC1CC(OC(=O)NCCc2ccc(F)cc2)CC2(CCCC(COC(=O)NCCOc3ccccc3)O2)O1` (stereo not given in full), the z-score in [1] is -0.221 (inactive); in experiment [3] it was 4.92 (inactive); in experiment [4], 0.394 (inactive); in experiment [5], 0.881 (inactive); in experiment [6], 0.323 (inactive); in experiment [7], 0.45. In addition, the z-score in experiment [8] is 1.82 (inactive); in experiment [9], 0.31 (inactive); in experiment [10], 1.33; in [11], -0.331; in experiment [12], 0.593; in experiment [13] it was -2.7. In addition, the z-score was -3.46 in experiment [14]; -3.56 in experiment [15]; -1.82 in experiment [16]; 1.04 (inactive) in experiment [17]; -0.462 in [18]; -0.0103 in experiment [19]. In [20], the z-score was 0.169 (inactive). Besides, the composite z-score in [2] is -0.263.
On to `COC(=O)[C@@H]1CC[C@H](C)[C@@H](c2ccc(C)cc2)N1C(=O)c1ccc(C=NOC[C@@H](C)[C@H](OCc2ccccc2)C(C)C)cc1`, for which the z-score in [1] is -1.07 (inactive); in experiment [3], 1.25 (inactive); in [4] it was -1.62 (inactive); in experiment [5], -0.467 (inactive); in experiment [6], -1.35 (inactive); in [7] it was 2.57. In addition, the z-score in experiment [8] is -1.28 (inactive); in [9] it was -0.428 (inactive); in [10], 0.388; in [11], 0.188; in [12] it was 0.903; in experiment [13], 2.13. Besides, the z-score was -0.168 in experiment [14]; -0.0791 in experiment [15]; 1.6 in [16]; -0.483 (inactive) in [17]; -0.998 in experiment [18]; -1.01 in [19]. Also, in experiment [20], the z-score was -1.19 (inactive). The composite z-score in experiment [2] is -0.18.
Take `O=C1[C@H]2[C@H]3[C@H](O)[C@H](O)CC(=NOCc4ccccc4)[C@@H]3CC[C@H]2C(=O)N1c1ccc(F)cc1F`: the z-score in [1] is -0.246 (inactive); in experiment [3], 1.17 (inactive); in experiment [4], -0.56 (inactive); in [5], 0.512 (inactive); in [6] it was -1.36 (inactive); in experiment [7], 2.35. Besides, the z-score in experiment [8] was -0.409 (inactive); in experiment [9], 0.18 (inactive); in experiment [10], 0.343; in experiment [11], 0.504; in experiment [12] it was -0.23; in experiment [13] it was 0.688. Moreover, the z-score was 0.635 in experiment [14]; 1.13 in experiment [15]; 1.51 in experiment [16]; -0.371 (inactive) in [17]; -0.261 in experiment [18]; -1.57 in [19]. Besides, the z-score in [20] was -1.03 (inactive). For the same compound, in experiment [2], the composite z-score is -0.391.
As for `O=C1C2=CC[C@H]3C(=O)N(c4cccc(Oc5ccccc5)c4)C(=O)[C@H]3[C@H]2[C@H](O)[C@@H]2O[C@H]12`, the z-score in [1] is -0.462 (inactive); in experiment [3], -0.0001 (inactive); in experiment [4] it was -0.295 (inactive); in experiment [5], -0.081 (inactive); in [6] it was 0.157 (inactive); in [7], -0.194. The z-score in experiment [8] is 0.042 (inactive); in experiment [9], 0.605 (inactive); in experiment [10], 0.4; in experiment [11], -1.07; in [12] it was -0.0208; in experiment [13], -3.98. In addition, the z-score is -3.09 in [14]; -3.84 in experiment [15]; -0.778 in experiment [16]; -0.298 (inactive) in experiment [17]; -1.05 in [18]; -3.02 in experiment [19]. In addition, the z-score in experiment [20] is -1.35 (inactive). For the same compound, the composite z-score in experiment [2] was -0.103.
On to `CCN1C(=O)[C@H]2[C@H]3[C@H](O)[C@H](O)CC(=NO[C@@H](C)c4cn([C@H](CO)Cc5ccccc5)nn4)[C@@H]3CC[C@H]2C1=O`, for which the z-score was 0.115 (inactive) in experiment [1]; 0.202 (inactive) in experiment [3]; 0.453 (inactive) in [4]; 0.357 (inactive) in experiment [5]; 0.146 (inactive) in [6]; -0.66 in experiment [7]. Also, the z-score in [8] was 0.0799 (inactive); in experiment [9], -2.08 (inactive); in [10] it was 0.0391; in [11], -0.293; in [12] it was 0.0248; in experiment [13], -0.644. The z-score in experiment [14] is -1.59; in experiment [15], -0.784; in [16] it was -0.559; in [17], -1.49 (inactive); in [18] it was 0.695; in [19], 0.0117. Moreover, in [20], the z-score was -0.499 (inactive). The same compound showed a composite z-score in [2] of 0.0618.
